Assay outcomes (PubChem)
MCF10A rerep: induces DNA re-replication in MCF 10a normal breast cells. Potency, µM (top dose mostly 46.1 µM), for inactives: top-dose activity, positive = re-replication, actives largely listed as activators. MCF 10A DNA re-replication, Hoechst nuclear intensity, 48 h. 2.9% of 350,000 active. AID 624296; also: % of control where 0% means no effect; nearly all actives have a fitted effect of over 50% in size
SW480 rerep: inducers of DNA re-replication in SW480 colon cancer cells; Potency, µM (doses to about 46.1 µM), for inactives: at the top dose re-replication activation, usual class: activators; 1.8% of 340,000 active; SW480 DNA re-replication, Hoechst DNA content imaging, 48 h; also: % of control where 0% means no effect; nearly all actives have a fitted effect of over 55% in size
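Treated cells incubate 48 hr (37 C, 5% CO2), are stained 40 min with Hoechst, and nuclear fluorescence is enumerated; a rise in nuclei with high DNA signal marks re-replication.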
HT1080 IDH1KD tx: HT-1080 IDH1 knockdown cell toxicity (counter line); HT-1080 IDH1 knockdown viability, ATP luminescence, 48 h; AID 686971; Potency, µM (top dose mostly 46.1 µM), for the others: top-dose activity, negative = toxicity, usual class: cytotoxic; 2% of 360,000 active;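 also: 0% = DMSO wells and -100% = cell-free medium wells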
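Viability of IDH1-knockdown HT-1080 fibrosarcoma cells was assessed by CellTiter-Glo after 48 h at 37 °C with titrated compound; concentration-effect curves were classified by fit quality and response size.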
HT1080-NT tox: kills 2HG-producing HT-1080-NT fibrosarcoma cells; Potency, µM (doses to about 46.1 µM), without a hit: top-dose activity, negative = less viability, hits mostly cytotoxic; 1.6% of 360,000 active; HT-1080-NT fibrosarcoma viability, CellTiter-Glo ATP luminescence, 48 h;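 also: NT is the 2HG producing partner of a matched IDH1 knockdown line; 0% = DMSO-treated cells and -100% = media-only wells without cells; nearly all actives have a fitted effect of over 55% in size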
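Compounds were tested in concentration-response format on HT-1080-NT cells for 48 hours at 37 degrees C. Cell viability came from CellTiter-Glo luminescence; curves were classified by r2, response magnitude and activity.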
KB-3-1 tox: KB-3-1 parental cell cytotoxicity; 1.4% of 400,000 active; KB-3-1 viability, CellTiter-Glo ATP luminescence, 72 h; AID 1347075; Potency, µM (doses to about 46.1 µM), usual class: cytotoxic; also: % is scaled to controls: 0 for no effect and ±100 for the full control effect; nearly all actives have a fitted effect of over 60% in size
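Using CellTiter-Glo luminescence, growth of non-resistant KB-3-1 adenocarcinoma cells is assessed 72 h after pin-tool compound addition at 37 °C. Normalized responses across the concentration series yield fitted curves.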
KB-V1 MDR tox: KB-V1 MDR subline cytotoxicity; Potency, µM (titrated, usually from 46.1 µM), actives largely listed as cytotoxic; KB-V1 MDR cells viability, CellTiter-Glo, 72 h; 3.4% of 400,000 active; AID 1347076; also: % is scaled to controls: 0 for no effect and ±100 for the full control effect; nearly all actives have a fitted effect of over 60% in size
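Cells of the MDR subline KB-V1 are plated, dosed with compound at multiple concentrations, and incubated 72 h at 37 degrees C; CellTiter-Glo is then added and luminescence read after 10 min.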
* = called active by the depositor; i = inactive; ? = inconclusive; . = no result shown; [ ] = another dose, or the depositor's remark. Rows were chosen to be rich in hits. Some 7.9% of all compounds tested hit in one or more screens of this group. Calls follow the shape of the dose curve; as a rule, active = well fitted curve in the direction sought with a large enough effect; inconclusive = small, poorly fitted or top-dose-only effect, or another doubt; inactive = no such curve, though single readings can be large; an effect the other way counts as inactive or inconclusive. Potency is read from the fitted curve at half-maximal effect.

SMILES	MCF10A rerep	SW480 rerep	HT1080 IDH1KD tx	HT1080-NT tox	KB-3-1 tox	KB-V1 MDR tox
CC1CCC2(CC1)NC(=O)N(CC(=O)NCc1ccc(F)cc1)C2=O (stereo not given)	3%	-5%	0%	1%	i	i
CC1=CC(=O)C=C(C)C1=NOC(=O)/C=C\c1ccccc1	?	5.8µM*	-17%	-13%	i	i
Cc1ccc(C(=O)O/N=C(\N)c2ccccn2)c(Cl)c1	4%	-5%	?	16µM*	?	?
O=C(NCc1ccccc1F)C1CCCN1C(=O)Nc1cccc(F)c1 (stereo not given)	-4%	5%	9%	21%	i	?
CCOC(=O)c1cnc(Nc2nc3ccccc3o2)nc1CN1CCN(C)CC1	?	?	15µM*	?	?	13µM*
COc1ccc(CC(=O)N2CCN(c3ccccn3)CC2)cc1OC	-3%	13%	-10%	2%	i	i
O=C(COC(=O)c1cc(=O)[nH]c(=O)[nH]1)Nc1ccccc1F	5%	2%	4%	3%	i	i
COC(=O)[C@@]12C[C@@H](CC(=O)NCc3cccs3)C(=O)N(Cc3ccc4c(c3)OCO4)C1=CCC(C)(C)C2	.	.	?	?	i	?
COc1ccc(NC(=O)CS(=O)(=O)Cc2ccccc2)c([N+](=O)[O-])c1	14%	11%	-3%	-7%	i	?
COc1ccc(S(=O)(=O)N2CCN(Cc3cc4c(cc3Br)OCCO4)CC2)cc1	24%	-1%	-4%	-4%	i	15µM*
Cc1ccc(OCC(=O)Oc2ccc(C(C)C)cc2)cc1	1%	-1%	13%	22%	i	i
C(=C\c1c[nH]c2ccccc12)/c1ccnc2ccccc12	.	.	.	.	i	i
CCCCn1nc2cc(C(=O)NCc3ccccc3OC)ccc2c1OCC	-12%	-14%	11%	9%	i	i
N#Cc1nnn2c1nc(N)c1c(Cl)cccc12	.	.	23%	19%	1.3µM*	0.58µM*
COc1ccnc(CSC(N)=Nc2cccc(C(F)(F)F)c2)c1	-32%	?	-7%	1%	?	?
Nc1ccc(S(=O)(=O)Nc2ccnn2-c2ccccc2)cc1	-1%	-28%	4%	9%	i	?
COC(=O)c1ccc(NC(=O)C(=O)N2CCN(C(=S)Nc3ccc(C)cc3)CC2)cc1	26%	0%	-11%	6%	i	i
CCCCN1C=C(C(=O)OC)C(c2ccccc2Cl)C(C(=O)OC)=C1	7.3µM*	?	-6%	-13%	i	i
CC(C)(C)OC(=O)N/N=C/c1cc(N=Nc2ccccc2)ccc1O	?	-4%	?	-4%	?	i
O=C(c1ccccc1OCc1ccccc1Br)N1CCN(c2ncccn2)CC1	?	?	?	?	?	6.5µM*
Cc1cc2ccccc2n1CCNC(=O)c1ccccc1	?	23%	-1%	2%	i	i
NC1=NC(=O)S/C1=C\c1ccc(F)cc1	6%	-1%	?	23µM*	i	i
Cc1ccc(Cn2c(O)c(N=NC(=S)Nc3ccccc3F)c3cc(S(=O)(=O)N4CCOCC4)ccc32)cc1	-21%	i[1.84 µM]	-12%	-12%	i	?
CN(C)/C=C/C(=O)c1ccc(Cl)cc1	18µM*	-1%	-24%	0%	i	i
CN(C)S(=O)(=O)c1cccc(-c2nn(-c3ccccc3)cc2/C=C2\SC(=S)NC2=O)c1	?	-2%	10µM*	?	?	?
SMILES	MCF10A rerep	SW480 rerep	HT1080 IDH1KD tx	HT1080-NT tox	KB-3-1 tox	KB-V1 MDR tox
COCCN(C(=S)Nc1cccc(C)c1)C(C)c1cccs1 (stereo not given)	-2%	0%	7%	3%	i	i
O=C(Nc1ccccn1)C1CCN(S(=O)(=O)c2ccc3c(c2)OCCCO3)CC1	3%	1%	-4%	-7%	i	i
CN(CC(=O)Nc1ccc(N2CCOCC2)cc1)Cc1cc(=O)n2ccsc2n1	0%	-7%	7%	-11%	i	i
CCOc1c(Br)cc(C2CC(=O)Nc3cc(OC)c(OC)cc32)cc1OC (stereo not given)	0%	-11%	?	-29%	i	i
Cc1cc2cc(CCNC(=O)c3ccc(S(=O)(=O)N4CCCC4)cc3)c(=O)[nH]c2cc1C	?	?	-7%	-16%	.	.
O=C(NCCc1csc(-c2cccnc2)n1)c1cccc(C(F)(F)F)c1	.	.	.	.	?	9.2µM*
C=CCN(c1ccccc1)S(=O)(=O)c1cccc(C(=O)NCc2ccco2)c1	1%	2%	?	?	i	18µM*
CCn1cc(S(=O)(=O)CC(=O)Nc2ccc3c(c2)OCCO3)c2ccccc21	9%	-2%	14%	14%	i	i
COCc1cc(=O)[nH]c(SCCS(=O)(=O)c2ccc(C)cc2)n1	-1%	-6%	-6%	-3%	i	i
O=[N+]([O-])c1ccc(C(O)CN=Cc2ccc(O)cc2O)cc1 (stereo not given)	16µM*	10%	8.2µM*	12µM*	i	i
Nc1ccc(C#Cc2c(-c3ccsc3)oc3ccc(N4CCOCC4)cc23)cc1	13µM*	3%	?	-22%	i	i
COCc1c(C#N)c(NCCc2ccc(F)cc2)nc(C)c1[N+](=O)[O-]	?	-4%	4%	2%	?	5.2µM*
Cc1cccc(NC(=O)CN2C(=O)NC(C)(c3ccc4ccccc4c3)C2=O)n1 (stereo not given)	5%	6%	-16%	3%	i	i
O=C(Cc1ccc(Cl)cc1)OCC(=O)c1ccc[nH]1	0%	-27%	10%	-4%[9.24 µM]	i	i
CCN1C(=O)c2cccc3c(S(=O)(=O)NCCc4c[nH]c5ccccc45)ccc1c23	10%	-2%	-1%	0%	i	i
CCOc1cccc(C2C=C(c3ccc4c(c3)OCO4)NC(c3ccc(F)cc3)N2)c1O (stereo not given)	.	.	.	.	i	i
CCOc1ccc(OCC)c(NC(=O)CN2CCN(c3cccc(C)c3)CC2)c1	?	?	-5%	-4%	?	i
O=C(COC(=O)c1cc(-c2cccs2)nc2ccccc12)c1ccc(F)cc1	.	.	.	.	i	i
